Entries with a potency or affinity are not part of this list. Results filed as inconclusive are left out. A number with no mark means an inactive call.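 How the source made its calls: active means fluorescent signal drops by 40% or more, counted as a hit; inconclusive means no clear call, values can overlap the other calls; inactive means the rest, including any activity in the opposite direction.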

The assay in a line: blockers of FN fibrillogenesis by fibroblasts – AH1F cells, Alexa488-FN fluorescence, cherry-picks, dose response (AID 1035475).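 Further: AH1F fibroblasts incorporating labeled fibronectin into their extracellular matrix; 0% = neutral control wells and -100% = wells without labeled fibronectin.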 The note with it: Alexa488-fibronectin deposition fluorescence, overnight; series mostly up to 35 µM; activity change, negative = inhibition: at the top concentration.
Turning to `S=C(NCC1CCCO1)Nc1ccc(Cl)cc1Cl` (stereo not given), the “activity change, negative = inhibition” value was -11%.
`O=C(CN1CCCC1)Nc1ccc(Oc2ccc(NC(=O)CN3CCCC3)cc2)cc1`: the “activity change, negative = inhibition” value is -14.8%.
For the molecule `CO[C@H]1CN(C)C(=O)c2cc(NC(=O)Nc3ccc(Cl)c(Cl)c3)ccc2OC[C@H](C)NC[C@@H]1C`, the “activity change, negative = inhibition” value was -15.6%.
Take `O=S(=O)(c1ccccc1F)N1CC[C@@H]2[C@H](CO)Nc3ccc(-c4cccc(F)c4)cc3[C@@H]21`: the “activity change, negative = inhibition” value was 21.5%.
`C[C@H](CO)N1C[C@H](C)[C@H](CN(C)C)Oc2cc(C#C[C@@H](C)O)ccc2S1(=O)=O`: the “activity change, negative = inhibition” value is 27.1%.
For `COc1ccc(CN(C2CCCC2)S(=O)(=O)c2ccc(-n3cnnn3)cc2)cc1OC`, the “activity change, negative = inhibition” value is -21.3%.
Take `CN1c2ccc(-c3ccccc3)cc2[C@@H]2[C@@H](CCN2C(=O)CN2CCOCC2)[C@H]1CO`: the “activity change, negative = inhibition” value was 17.3% [at 30 µM].
As to `CO[C@H]1CN(C)C(=O)c2cc(NC(=O)Nc3cc(Cl)cc(Cl)c3)ccc2OC[C@@H](C)NC[C@@H]1C`, the “activity change, negative = inhibition” value is 9.01%.
`N#C[C@@H]1[C@@H](c2ccccc2C2=CCCCC2)[C@@H](CO)N1S(=O)(=O)c1ccccc1`: the “activity change, negative = inhibition” value was 35.2% [at 30 µM].
To `C[C@H](CO)N1C[C@H](C)[C@H](CN(C)C(=O)Nc2cccc3ccccc23)Oc2c(NC(=O)Nc3ccc(C(F)(F)F)cc3)cccc2C1=O` belongs 14.8%.
In the case of `O=C(Nc1ccc(Cl)cc1)N1C[C@H]2[C@@H](c3ccccc31)[C@H](CO)N2CC1CCCC1`, the “activity change, negative = inhibition” value was 40.8%.
As for `C[C@@H](O)C#Cc1ccc2c(c1)O[C@@H](CN(C)C)[C@@H](C)CN([C@@H](C)CO)S2(=O)=O`, the “activity change, negative = inhibition” value is 21.2%.
As for `C[C@@H]1CN([C@@H](C)CO)C(=O)c2cc(-c3ccccc3)cnc2O[C@H]1CN(C)Cc1ccccc1`, the “activity change, negative = inhibition” value is 22.7%.
For the molecule `CCCCNC(=O)Nc1nc2ccc(CC)cc2s1`, the “activity change, negative = inhibition” value is -10.3%.
To `C[C@@H]1CN([C@@H](C)CO)C(=O)c2cccc(NC(=O)Nc3ccc(C(F)(F)F)cc3)c2O[C@H]1CN(C)C(=O)Nc1cccc2ccccc12` belongs -29.2%; to `COc1ccccc1CC(=O)OC(C)C(=O)Nc1ccc(S(=O)(=O)N2CCCCC2)cc1` (stereo not given), -36.8%.
To `C[C@@H]1CN([C@H](C)CO)C(=O)c2cc(NC(=O)CCCN(C)C)ccc2O[C@@H]1CN(C)Cc1ccc(-c2ccccc2)cc1` belongs 7.33%.
To `COCC(=O)Nc1ccc2c(c1)C(=O)N(C)[C@@H]1CC[C@@H](CC(=O)NCc3ccccc3Cl)O[C@@H]1CO2` belongs 40%; to `C[C@H](O)C#Cc1ccc2c(c1)O[C@@H](CN(C)C)[C@H](C)CN([C@H](C)CO)S2(=O)=O`, 26.9%; to `COc1ccc(-c2oc3ncnc(NCCCN4CCOCC4)c3c2-c2ccc(OC)cc2)cc1`, -21.5%.
For the molecule `COC(=O)C[C@H]1CC[C@@H]2[C@H](COc3ccc(NC(=O)Cc4cccs4)cc3C(=O)N2C)O1`, the “activity change, negative = inhibition” value is 10.4%.
With `Cc1ccccc1S(=O)(=O)N1CC[C@H]2[C@H](CO)Nc3ccc(-c4ccc(C#N)cc4)cc3[C@H]21` the figure was -14.9%; with `COc1ccc([N+](=O)[O-])cc1NS(=O)(=O)c1ccc(C(=O)N2CCCC2)cc1`, -0.187%; with `Cc1oc2ccc(O)cc2c1C(=O)c1ccc(Br)cc1`, -1.76%.
With `CCc1nc2c(OCCc3cccc(OC)c3)cccn2c1N(C)C(=O)c1ccc(C)cc1`, the “activity change, negative = inhibition” value is -32.4%.
In the case of `COCC(=O)Nc1ccc2c(c1)C(=O)N(C)[C@H]1CC[C@H](CC(=O)NCc3ccccc3Cl)O[C@H]1CO2`, the “activity change, negative = inhibition” value was 12.8%.
On to `Nc1nc(-c2cc3c(cc2Cl)OCCO3)cs1`, for which the “activity change, negative = inhibition” value was 8.3%.
With `C[C@H](CO)N1C[C@H](C)[C@@H](CN(C)C(=O)Nc2cccc3ccccc23)Oc2c(NC(=O)Nc3ccc(C(F)(F)F)cc3)cccc2C1=O` the figure was 22.4%; with `N#C[C@@H]1[C@H](c2ccccc2C2=CCCCC2)[C@@H](CO)N1S(=O)(=O)c1ccccc1`, 59.9%.
With `CO[C@@H]1CN(C)C(=O)c2ccc(NC(=O)c3ccc(-c4ccccc4)cc3)cc2OC[C@H](C)NC[C@@H]1C` the figure was 5.74%.
For the molecule `C[C@H](CO)N1C[C@H](C)[C@@H](CN(C)Cc2ccc(-c3ccccc3)cc2)Oc2ccc(NC(=O)CCCN(C)C)cc2C1=O`, the “activity change, negative = inhibition” value is 27%.
With `COCC(=O)Nc1ccc2c(c1)C(=O)N(C)[C@@H]1CC[C@@H](CC(=O)NCc3ccccc3Cl)O[C@H]1CO2`, the “activity change, negative = inhibition” value was 16.5% [at 30 µM].
On to `CO[C@H]1CN(C)C(=O)c2ccc(NC(=O)c3ccc(-c4ccccc4)cc3)cc2OC[C@H](C)NC[C@H]1C`, for which the “activity change, negative = inhibition” value is 21.2%.
Take `CCc1ccc(NC(=O)CSc2nnc(-c3ccco3)o2)cc1`: the “activity change, negative = inhibition” value was -11.6%.
As to `CC(C)Cc1nnc(NC(=O)CSc2nc(N)cc(=O)[nH]2)s1`, the “activity change, negative = inhibition” value was 5.29%.

(Values after PubChem BioAssay AID1035475 (Broad Institute, 2014).)
